Structures are written as SMILES. Records with an inconclusive call do not appear. Calls of active or inactive are those of the source. Calls follow the shape of the dose curve; as a rule, active = well fitted cell-killing curve with a large enough effect; inconclusive = small, poorly fitted or top-dose-only effect, or effect the other way; inactive = no such curve, though single readings can be large or run the other way.

This assay relates to SKOV3. Description: Confirmatory qHTS for gynecologic anti-cancer compounds from libraries of approved drugs and bioactive compounds. Also: nearly all actives have a fitted effect of over 55% in size. The conditions noted are these: gynecologic cancer cell panel viability, ATPlite luminescence, 48 h; series mostly up to 57.6 µM. The gist of the method:
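IC50 values derive from an ATPlite ATP-content luminescence assay following 48 h treatment at 37 C. Each compound ran as an 11-concentration, threefold series (57.5 uM to 0.977 nM); HEK 293T served as control line for selectivity index.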
`C=C(C)[C@H]1Cc2c(ccc3c2O[C@@H]2COc4cc(OC)c(OC)cc4[C@@H]2C3=O)O1`: the result was inactive.

With `C[C@]12CC[C@H]3[C@@H](CCC4=CC(=O)CC[C@@H]43)[C@@H]1CC[C@@H]2OC(=O)CCc1ccccc1`, the molecule was called inactive.

Turning to `CCOc1ccccc1-n1c(C(C)N2CCN(C(=O)COc3ccc(Cl)cc3)CC2)nc2ccccc2c1=O` (stereo not given), the molecule was classed as inactive.

In the case of `O=C(O)Cc1ccccc1`, the molecule was classed as inactive.

On to `CCC(=O)O[C@H]1CC[C@H]2[C@@H]3CCC4=CC(=O)CC[C@]4(C)[C@H]3CC[C@]12C`, for which the call was inactive.

The values above are taken from PubChem BioAssay AID1345085 (National Center for Advancing Translational Sciences (NCATS), 2018).
